Source: PubChem
Mtb FBA inh: Mtb FBA enzyme inhibitors, primary screen, biochemical, fluorescence, strain H37Rv. Fructose-bisphosphate aldolase (Mycobacterium tuberculosis (strain ATCC 25618 / H37Rv)), …. purified M. tuberculosis FBA, fluorescence read-out. inhibition, % at 1 µM. hit rate 2.3% among 360,000. AID 588726, 2011;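 note: 0% = vehicle and 100% = reference inhibitor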
Target sequence (P9WQA3 whole entry, looked up): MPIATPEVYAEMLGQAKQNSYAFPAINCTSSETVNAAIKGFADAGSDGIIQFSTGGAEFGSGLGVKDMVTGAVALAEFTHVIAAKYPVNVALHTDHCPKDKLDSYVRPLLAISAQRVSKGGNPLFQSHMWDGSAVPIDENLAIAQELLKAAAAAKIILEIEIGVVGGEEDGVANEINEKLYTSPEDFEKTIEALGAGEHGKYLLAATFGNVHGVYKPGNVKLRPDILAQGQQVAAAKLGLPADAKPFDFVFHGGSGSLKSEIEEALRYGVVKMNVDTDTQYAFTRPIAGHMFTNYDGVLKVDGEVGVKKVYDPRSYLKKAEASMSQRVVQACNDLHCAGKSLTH
PrP 5UTR inh: inhibition of PrP 5' UTR reporter expression | cell-based PrP 5' UTR mRNA reporter, plate reader | inhibition, % (no concentration beside the values) | hit rate 0.35% among 340,000; in the data active = inhibition above about 52%; note: 0 = median of the neutral control wells
Y pestis TopoI: Yersinia pestis topoisomerase I inhibitors, primary screen, biochemical, cleavage product accumulation, plate reader, single point; DNA topoisomerase I (Yersinia pestis CO92); Y. pestis Topo-I cleavage product accumulation; activity, % at 10 µM; hit rate 0.064% among 360,000; in the data active = activity above about 50%, passing the limit was not always enough
GDH-TPI counter-1: GDH-TPI coupling enzyme inhibitors, primary screen, artefact control for M. tuberculosis FBA inhibitor project, biochemical, absorbance, full deck; GDH-TPI coupled enzyme counterscreen, NADH absorbance; inhibition, % at 4.8 µM; hit rate 1.2% among 360,000; AID 588335, 2011; in the data active = inhibition above about 30%;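 note: 0% = DMSO wells and 100% = wells lacking the enzyme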
PrPC TRFRET: inhibitors of human cell surface prion protein PrPC, primary screen, cell-based, TR-FRET. Major prion protein (Homo sapiens), P04156. TR-FRET read-out. inhibition, % at 13.8 µM. hit rate 0.43% among 370,000. AID 720596, 2013; in the data active = inhibition above about 24%; note: 0% = median of the test wells and 100% = reference compound wells
Mtb hypoxia inh: PubChem AID 1159583. M. tuberculosis hypoxia-regulated fluorescent reporter, fluorescence. fluorescence inhibition, % (concentration not given with the values). hit rate 0.1% among 300,000; in the data active = fluorescence inhibition mostly above about 23%, no sharp cut-off; inactive = mostly below about 17%
Mtb FBA inh conf: M. tuberculosis aldolase blockers, biochemical, fluorescence, strain H37Rv, confirmation | purified M. tuberculosis FBA, fluorescence read-out | hit rate 78% among 5,600 | inhibition, % at 1 µM | shares compounds with Mtb FBA inh | AID 651616, 2012;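 note: 0% = vehicle wells and 100% = reference inhibitor wells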
GDH-TPI counter-2: GDH-TPI coupling enzyme inhibitors, artefact control for M. tuberculosis FBA inhibitor project, biochemical, fluorescence, high throughput; shares compounds with Mtb FBA inh; GDH-TPI coupled enzyme counterscreen; inhibition, % at 1 µM; hit rate 81% among 5,600; AID 652141, 2013; in the data active = inhibition above about 10%
GDH-TPI dose: GDH-TPI coupling enzyme inhibitors, dose response, artefact control for M. tuberculosis FBA inhibitor project, biochemical, fluorescence, IC50; shares compounds with Mtb FBA inh; GDH-TPI coupled enzyme assay, artifact counterscreen; IC50, µM; hit rate 79% among 170; AID 652145, 2013; call rule not given here
An asterisk follows results filed as active; x = not tested or not shown; + = active, no number. Shown are actives, neighbours in structure and some others; about 3.8% of the full set was active somewhere. Cut-off read from the data, not from the text of the source, unless noted: active = inhibition above about 27%; inactive = the rest.

SMILES | Mtb FBA inh | PrP 5UTR inh | Y pestis TopoI | GDH-TPI counter-1 | PrPC TRFRET | Mtb hypoxia inh | Mtb FBA inh conf | GDH-TPI counter-2 | others
CN(C)c1cc(NC(=O)CNC(C)(C)C)c2ccccc2n1 | 22.2 | -4.5 | 1.1 | 0.8 | -2.6 | 2.4 | x | x
Cc1cc(C)n(-c2nc(NCC(C)O)c3c4c(sc3n2)COC(C)(C)C4)n1 (stereo unspecified) | 55.8* | x | 5.4 | 4.7 | -0.2 | 6.8 | 75.2* | 64.0*
COc1ccc(C=NNC(=O)c2ccc3c(c2)OCCO3)cc1[N+](=O)[O-] | x | x | x | x | x | 12.5 | x | x
CCN(CC)C(=O)COc1cc(C)cc2oc(=O)c3c(c12)CCCC3 | 80.9* | 1.9 | 5.4 | 12.9 | -5.1 | -8.0 | 60.7* | 42.6*
CC(C)CC(NC(=O)c1[nH]cnc1C(=O)Nc1ccc(CNC(=O)OC(C)(C)C)cc1)C(=O)OC(C)(C)C (stereo unspecified) | x | x | x | x | x | 13.0 | x | x
Cc1[nH]nc2c1-c1nc3ccccc3nc1C(C)(C)C2 | 38.0* | 0.7 | 2.1 | 24.9 | 21.5 | 5.7 | 16.5 | 17.9*
Cc1cc2nc(C3CCN(Cc4nnnn4Cc4ccccc4)CC3)[nH]c2cc1C | -0.4 | 15.8 | 22.2 | 0.0 | 0.7 | 12.1 | x | x
Cc1cc(C)n2cc(COc3ccccc3)nc2n1 | 70.6* | -3.8 | -2.6 | 7.0 | -0.6 | 8.0 | 83.0* | 60.9*
CC(=O)O[C@]1(C(C)=O)CCC2C3CC(C)C4=CC(=O)CC[C@]4(C)C3CC[C@@]21C (stereo partly specified) | x | x | x | x | x | -0.4 | x | x
CCc1ccc(OCC(=O)Nc2ccc(-c3cc4ccccc4oc3=O)c(OC)c2)cc1 | 37.2* | -101.3 | 8.9 | 12.2 | 2.6 | -18.3 | 63.9* | 45.8*
CN1CC2C(c3ccc(Cl)nc3)C3(c4ccccc4)CC2(C3)C1c1ccccc1 (stereo unspecified) | x | x | x | x | x | -1.1 | x | x
Cc1ccccc1N(CC(=O)NC1CCCC1)C(=O)C1(C)CC(=O)N=C2C=CC=CN21 (stereo unspecified) | 73.9* | 2.0 | -0.7 | 12.4 | 1.3 | -2.7 | 104.2* | 94.1*
Cn1cc([N+](=O)[O-])c(C(=O)NN=Cc2ccc3c(c2)OCO3)n1 | x | x | x | x | x | 1.3 | x | x
O=C(Nc1nc2ccc(SC(F)F)cc2s1)c1ccc(NS(=O)(=O)c2ccc(F)c(F)c2)cc1 | 54.8* | -61.1 | 7.3 | 29.3 | 9.0 | 3.1 | + | +
Cc1ccc(C(=O)/C=C/Nc2ccccc2C(N)=O)o1 | 31.8* | -114.1 | 5.6 | 20.0 | -1.5 | -6.2 | 41.5* | 23.8*
CC(=NNc1ccc(S(=O)(=O)N2CCOCC2)cc1[N+](=O)[O-])C(C)C | x | x | x | x | x | 9.3 | x | x
CN1CCN(CCNC(=O)c2ccc3nc(-c4ccc(F)cc4)c(-c4ccc(F)cc4)nc3c2)CC1 | 57.8* | -27.2 | -3.2 | 6.1 | -32.5 | 8.3 | 18.7 | 6.3 | GDH-TPI dose=3.36*
CN(C)c1nc(-c2ccccc2)c2cnn(Cc3ccccc3)c2n1 | 43.6* | -31.5 | 30.8 | 2.0 | -8.7 | 3.9 | 121.1* | 111.9*
N#Cc1cnn2c3c(cnc12)C(=O)N1CCc2ccccc2C1C3 (stereo unspecified) | 27.3* | -38.8 | 8.4 | -6.1 | -2.5 | -3.7 | 87.1* | 63.7*
COc1ccc(CNS(=O)(=O)CCNCc2ccccc2OC)cc1 | 1.4 | -11.2 | 11.9 | 0.5 | 7.2 | x | x | x
CCc1n[nH]c(=S)n1N=Cc1cc(Br)c(O)c(OC)c1 | x | x | x | x | x | -1.5 | x | x
COc1ccc(-c2coc3c(CN4CCCCC4C)c(O)ccc3c2=O)cc1 (stereo unspecified) | 77.6* | -27.1 | 1.0 | -2.2 | -6.4 | 13.9 | 69.6* | 45.6*
COc1ccccc1N1CCN(C(=O)C(=O)NN=Cc2cccc(O)c2)CC1 | x | x | x | x | x | 2.0 | x | x
O=C(COC(=O)c1ccccc1NC(=O)c1ccco1)Nc1ccc2c(c1)OCO2 | 1.7 | -11.8 | 9.6 | 24.1 | 3.6 | 9.3 | x | x
CC(=NNc1ccc([N+](=O)[O-])cc1[N+](=O)[O-])c1cccnc1 | x | x | x | x | x | -1.0 | x | x
SMILES | Mtb FBA inh | PrP 5UTR inh | Y pestis TopoI | GDH-TPI counter-1 | PrPC TRFRET | Mtb hypoxia inh | Mtb FBA inh conf | GDH-TPI counter-2 | others
COc1ccc(-c2cc(C(=O)N3CCCCC3)c3ccccc3n2)cc1OC | 6.8 | -14.8 | 17.1 | 21.2 | 7.2 | 0.9 | x | x
Cc1cccc(C2=NN(c3ccccc3)[C@H](CO)[C@H]2c2ccc(Cl)cc2)c1 | 55.0* | 6.4 | -3.8 | -4.2 | 8.5 | 8.4 | 4.2 | -0.9
COc1ccc(CNC(=O)COc2cc3c(c4oc(=O)cc(C)c24)CCC(C)(C)O3)cc1OC | 39.1* | -24.6 | 26.4 | 13.9 | 1.4 | x | 54.2* | 38.2*
CCOC(=O)Cn1cc(C=NNC(=O)c2cc3ccccc3o2)c2ccccc21 | x | x | x | x | x | -8.7 | x | x
N#Cc1nc(-c2ccc(Cl)cc2)oc1NCc1cccc2c1OCO2 | 27.3* | -21.3 | 1.6 | -3.5 | 3.7 | 3.5 | 109.8* | 89.0*
Cc1cc(C(=O)NN=Cc2c(C)n(C)c3ccccc23)n[nH]1 | x | x | x | x | x | -4.8 | x | x
Cc1cnc2cc(Cl)ccc2c1SCC(=O)O | 3.1 | -22.4 | 4.1 | 12.3 | -1.7 | 7.5 | x | x
CC(C)Nc1ccc(Nc2ccnc3cc4ccccc4cc23)cc1 | -1.5 | -22.4 | -10.1 | -1.3 | -3.5 | x | x | x
COc1ccccc1-c1cc2nc(-c3ccccc3)cc(N3CCN(C(=O)c4ccco4)CC3)n2n1 | 48.5* | x | 2.7 | 6.2 | 8.8 | x | 53.6* | 43.0*
CCOC(=O)c1cn(Cc2cccc(Cl)c2)c2cc(C)nn2c1=O | 28.0* | -11.2 | -12.9 | 11.2 | 5.4 | -3.2 | 67.0* | 52.6*
CCOC(=O)c1[nH]c2cc3c(cc2c1NC(=O)CN1CCC2(CC1)OCCO2)OCO3 | 106.0* | -5.2 | 6.0 | 27.5 | 18.2 | 4.0 | 6.4 | 8.2
O=C(NCc1nc2ccccc2[nH]1)C1=CC(c2ccc(C(F)(F)F)cc2)CC(OCCCCO)O1 (stereo unspecified) | x | x | x | x | x | 13.2 | x | x
Cc1cc2nc(-c3ccc(SCc4ccccn4)nc3)[nH]c2cc1C | 40.9* | -56.3 | -1.6 | 38.2* | 5.4 | -5.5 | 53.6* | 51.2*
CCCCC1OC23CCCCC2C(C#N)(C(=N)O3)C1(C#N)C#N (stereo unspecified) | 42.3* | -19.0 | -5.9 | -11.2 | -5.3 | 17.0 | -2.3 | 2.8
Cc1cccc(Oc2coc3cc(O)ccc3c2=O)c1 | 36.6* | -21.7 | -7.4 | 10.3 | 2.4 | -8.3 | 71.6* | 62.6*
